# PubChem BioAssay (NCATS)
# Records with an inconclusive call do not appear. Entries that show only a call come without a potency. Calls of active or inactive are those of the source. The call rests on the fitted dose curve; in most records, active means well fitted inhibition curve with a large enough effect; inconclusive means small, poorly fitted or top-dose-only effect; inactive means flat fitted curve, though single readings scatter.
# Key:
# Assay in all cases: qHTS profiling for inhibitors of Plasmodium falciparum proliferation (AID 504749); further: nearly all actives have a fitted effect of over 60% in size
# Conditions in all cases: P. falciparum in erythrocytes, SYBR Green DNA, 72 h; series mostly up to 28.7 µM
# AS120 = system: AS120
# Method in brief: (§1)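 SYBR Green fluorescence (ex 485 nm, em 535 nm) reports parasite DNA after 72 h compound exposure of infected red cells at 0.3% parasitemia, 2.5% hematocrit; signal normalized to 0.29 uM artemisinin and vehicle wells.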
# ATS189 = system: ATS189
# Method in brief: as §1
# ATS95 = system: ATS95
# Method in brief: as §1
# C2A = system: C2A
# Method in brief: as §1
# CP185 = system: CP185
# Method in brief: as §1
# CP191 = system: CP191
# Method in brief: as §1
# CP192 = system: CP192
# Method in brief: as §1
# CP194 = system: CP194
# Method in brief: as §1
# CP201 = system: CP201
# Method in brief: as §1
# CP203 = system: CP203
# Method in brief: as §1
# CP211 = system: CP211
# Method in brief: as §1
# CP215 = system: CP215
# Method in brief: as §1
# CP217 = system: CP217
# Method in brief: as §1
# CP237 = system: CP237
# Method in brief: as §1
# CP238 = system: CP238
# Method in brief: as §1
# CP247 = system: CP247
# Method in brief: as §1
# CP250 = system: CP250
# Method in brief: as §1
# CP252 = system: CP252
# Method in brief: as §1
# CP256 = system: CP256
# Method in brief: as §1
# CP260 = system: CP260
# Method in brief: as §1
# Potency means the concentration at half of the fitted maximal effect.
Compound,Potency (AS120),Potency (ATS189),Potency (ATS95),Potency (C2A),Potency (CP185),Potency (CP191),Potency (CP192),Potency (CP194),Potency (CP201),Potency (CP203),Potency (CP211),Potency (CP215),Potency (CP217),Potency (CP237),Potency (CP238),Potency (CP247),Potency (CP250),Potency (CP252),Potency (CP256),Potency (CP260)
O=C(O)CCCCC(=O)O,inactive,inactive,inactive,inactive,inactive,inactive,inactive,inactive,inactive,inactive,inactive,inactive,inactive,inactive,inactive,inactive,inactive,inactive,inactive,inactive
CC(C)COC(=O)OCN1C(=O)CN(CCN2CC(=O)N(COC(=O)OCC(C)C)C(=O)C2)CC1=O,inactive,inactive,inactive,inactive,inactive,inactive,inactive,inactive,inactive,inactive,inactive,inactive,inactive,inactive,inactive,inactive,inactive,inactive,inactive,inactive
CCCCOc1ccc(C(=O)CCN2CCCCC2)cc1,inactive,inactive,inactive,inactive,inactive,inactive,inactive,inactive,inactive,inactive,inactive,inactive,inactive,inactive,inactive,inactive,inactive,inactive,inactive,inactive
O=C(Nc1ccc(Cl)c(Cl)c1)C1CC1,inactive,inactive,inactive,inactive,inactive,inactive,inactive,inactive,inactive,inactive,inactive,inactive,inactive,inactive,inactive,inactive,inactive,inactive,inactive,inactive
NC(CO)(CO)CO,inactive,inactive,inactive,inactive,inactive,inactive,inactive,inactive,inactive,inactive,inactive,inactive,inactive,inactive,inactive,inactive,inactive,inactive,inactive,inactive
O=c1ccc2ccccc2o1,inactive,inactive,inactive,inactive,inactive,inactive,inactive,inactive,inactive,inactive,inactive,inactive,inactive,inactive,inactive,inactive,inactive,inactive,inactive,inactive
Oc1c(Cl)cc(Cl)cc1Sc1cc(Cl)cc(Cl)c1O,inactive,inactive,inactive,inactive,inactive,inactive,inactive,inactive,inactive,inactive,inactive,inactive,inactive,inactive,inactive,inactive,inactive,inactive,inactive,inactive
COc1cc(OC)cc(OC)c1,inactive,inactive,inactive,inactive,inactive,inactive,inactive,inactive,inactive,inactive,inactive,inactive,inactive,inactive,inactive,inactive,inactive,inactive,inactive,inactive
C[C@]12CCC(=O)C=C1CC[C@H]1[C@@H]3CC[C@](O)(C(=O)CO)[C@@]3(C)C[C@H](O)[C@@]12F,inactive,inactive,inactive,inactive,inactive,inactive,inactive,inactive,inactive,inactive,inactive,inactive,inactive,inactive,inactive,inactive,inactive,inactive,inactive,inactive
CCC(C(=O)OCCN(CC)CC)c1ccccc1 (stereo unspecified),inactive,inactive,inactive,inactive,inactive,inactive,inactive,inactive,inactive,inactive,inactive,inactive,inactive,inactive,inactive,inactive,inactive,inactive,inactive,inactive
NCCC(O)(P(=O)(O)O)P(=O)(O)O,inactive,inactive,inactive,inactive,inactive,inactive,inactive,inactive,inactive,inactive,inactive,inactive,inactive,inactive,inactive,inactive,inactive,inactive,inactive,inactive
COc1ccc(C2C(=O)c3ccccc3C2=O)cc1,inactive,inactive,inactive,inactive,inactive,inactive,inactive,inactive,inactive,inactive,inactive,inactive,inactive,inactive,inactive,inactive,inactive,inactive,inactive,inactive
CC(=O)OCC(=O)NCCCOc1cccc(CN2CCCCC2)c1,inactive,inactive,inactive,inactive,inactive,inactive,inactive,inactive,inactive,inactive,–,inactive,inactive,inactive,inactive,inactive,inactive,inactive,inactive,inactive
COc1ccc(/C=C/C(=O)c2ccc(OC)cc2OC)cc1,8.91 µM (active),5.62 µM (active),11.2 µM (active),11.2 µM (active),8.91 µM (active),3.16 µM (active),13.5 µM (active),12 µM (active),8.49 µM (active),13.5 µM (active),6.75 µM (active),6.75 µM (active),5.01 µM (active),11.2 µM (active),11.2 µM (active),4.47 µM (active),5.62 µM (active),5.01 µM (active),2.24 µM (active),8.91 µM (active)
CC(=O)Oc1ccc(C(c2ccc(OC(C)=O)cc2)c2ccccn2)cc1,inactive,inactive,inactive,inactive,inactive,inactive,inactive,inactive,inactive,inactive,inactive,inactive,inactive,inactive,inactive,inactive,inactive,inactive,inactive,inactive
CN1C(CCl)Nc2cc(Cl)c(S(N)(=O)=O)cc2S1(=O)=O (stereo unspecified),inactive,inactive,inactive,inactive,inactive,inactive,inactive,inactive,inactive,inactive,inactive,inactive,inactive,inactive,inactive,inactive,inactive,inactive,inactive,inactive
c1ccc(OCc2ccc(CCCN3CCOCC3)cc2)cc1,inactive,inactive,inactive,inactive,inactive,inactive,inactive,inactive,inactive,–,inactive,inactive,inactive,inactive,inactive,inactive,inactive,inactive,inactive,inactive
CC(C)(CO)[C@@H](O)C(=O)NCCCO,inactive,inactive,inactive,inactive,inactive,inactive,inactive,inactive,inactive,–,inactive,inactive,inactive,inactive,inactive,inactive,inactive,inactive,inactive,inactive
CC[N+](CC)(CCNC(=O)C(=O)NCC[N+](CC)(CC)Cc1ccccc1Cl)Cc1ccccc1Cl,1 µM (active),2.24 µM (active),2.82 µM (active),10 µM (active),1.58 µM (active),4.47 µM (active),–,2.39 µM (active),4.78 µM (active),1.35 µM (active),1.07 µM (active),3.79 µM (active),7.94 µM (active),3.16 µM (active),2.51 µM (active),3.55 µM (active),2.51 µM (active),4.47 µM (active),0.398 µM (active),1.58 µM (active)
CC(O)(P(=O)(O)O)P(=O)(O)O,inactive,inactive,inactive,inactive,inactive,inactive,inactive,inactive,inactive,–,inactive,inactive,inactive,inactive,inactive,inactive,inactive,inactive,inactive,inactive
CC(C)COC(=O)c1ccc(N)cc1,inactive,inactive,inactive,inactive,inactive,inactive,inactive,inactive,–,–,inactive,inactive,inactive,inactive,inactive,inactive,inactive,inactive,inactive,inactive
CC1(C)CCC(NC(=O)[C@@H](N)CCC(=O)O)CC1,inactive,inactive,inactive,inactive,inactive,inactive,inactive,inactive,inactive,–,inactive,inactive,inactive,inactive,inactive,inactive,inactive,inactive,inactive,inactive
CCCN1CCCC[C@H]1C(=O)Nc1c(C)cccc1C,inactive,inactive,inactive,inactive,inactive,inactive,inactive,inactive,inactive,–,inactive,inactive,inactive,6.31 µM (active),inactive,inactive,inactive,inactive,inactive,inactive
Cc1cc(N)c2cc(NC(=O)Nc3ccc4nc(C)cc(N)c4c3)ccc2n1,12.6 µM (active),5.62 µM (active),11.2 µM (active),10 µM (active),11.2 µM (active),0.631 µM (active),3.79 µM (active),–,–,–,3.79 µM (active),–,8.91 µM (active),5.01 µM (active),12.6 µM (active),12.6 µM (active),11.2 µM (active),inactive,1.78 µM (active),5.62 µM (active)
C[C@H]1C[C@H]2[C@@H]3CCC4=CC(=O)C=C[C@]4(C)[C@@]3(Cl)[C@@H](O)C[C@]2(C)[C@@]1(O)C(=O)CO,inactive,inactive,inactive,inactive,inactive,inactive,inactive,inactive,inactive,–,inactive,inactive,inactive,inactive,inactive,inactive,inactive,inactive,inactive,inactive
